PubChem BioAssay (NCI)
Compounds without any hit were thinned out: in the full panel of roughly 79,000, 15% have a hit. No stated cut-off is given here; in the data, active means growth inhibition above about 70%; inactive means the rest. Where a SMILES comes first, the peptide text is derived from it. The star is where a group is joined. Cbz = O=C(OCc1ccccc1)*

Experiments:
[1] = NCI Yeast Anticancer Drug Screen. Data for the rad50 strain (AID 155);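 further: 0% = growth of vehicle-only cultures of the same strain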; settings: S. cerevisiae rad50 strain growth inhibition, hits give high values; at 50.0 µM unless noted
Method in brief: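 Compounds were tested on a yeast strain with an engineered DNA damage repair alteration; the reported value is growth inhibition normalised to vehicle treatment.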

[2] = NCI Yeast Anticancer Drug Screen. Data for the mec2-1 strain (AID 157); settings: S. cerevisiae mec2-1 strain, hits give high values; at 50.0 µM unless noted
Method in brief: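 Each compound was tested on mec2-1 yeast, a strain altered in DNA damage repair or cell cycle control. Growth inhibition is reported relative to vehicle.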

[3] = NCI Yeast Anticancer Drug Screen. Data for the sgs1 mgt1 strain (AID 161);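 further: 0% = growth of cultures given vehicle only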; settings: S. cerevisiae sgs1 mgt1 strain, hits give high values; at 50.0 µM unless noted
Method in brief: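 Read-out: growth inhibition vs vehicle controls. Cells: mutant yeast strain deficient in DNA damage repair.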

[4] = NCI Yeast Anticancer Drug Screen. Data for the cln2 rad14 strain (AID 165);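 further: 0% = growth equal to vehicle treated cultures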; settings: S. cerevisiae cln2 rad14 strain, hits give high values; at 50.0 µM unless noted
Method in brief: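 Test compounds were added to cln2 rad14 yeast cultures; inhibition of growth was then determined by comparison with vehicle treatment.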

[5] = NCI Yeast Anticancer Drug Screen. Data for the bub3 strain (AID 167); settings: S. cerevisiae bub3 mutant strain, hits give high values; at 50.0 µM unless noted
Method in brief: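 Growth of a checkpoint-deficient yeast mutant is measured after compound exposure. Values represent inhibition relative to vehicle.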

[6] = NCI Yeast Anticancer Drug Screen. Data for the mlh1 rad18 strain (AID 175); settings: S. cerevisiae mlh1 rad18 strain growth inhibition, hits give high values; at 50.0 µM unless noted
Method in brief: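 Inhibition values reflect reduced growth of mutant yeast versus vehicle-treated controls following compound exposure; the mutations affect DNA damage repair.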

Measured: growth inhibition

C=C(C)C(=O)Oc1ccccc1/C=C/C(=O)CCCCCC
inactive: [1] -8.45% | [2] -14.1% | [3] -20.4% | [4] -9.1% | [5] -11% | [6] 4.4%

CCOC(=O)C(F)C(=O)OCC
inactive: [1] 14.8% | [2] -2.95% | [3] -1% | [4] 12.1% | [5] -4.55% | [6] -5.4%

CCOC(=O)C(CCCCNC(=O)CC)NC(=O)CC (stereo not given)
inactive: [1] 3.5% | [2] 1.3% | [3] 3.3% | [4] 3.55% | [5] 11.2% | [6] 2.65%

O=S1(=O)C(c2ccccc2)=C1c1ccccc1
inactive: [1] -6.95% | [2] 6.55% | [3] 8.6% | [4] 24.6% | [5] -11.7% | [6] 17.6%

O=C(CSc1n[nH]c(=S)c2nc[nH]c12)c1ccc(Br)cc1
inactive: [1] 11.7% | [2] -0.2% | [3] 21.6% | [4] 33.1% | [5] -0.4% | [6] -8.65%

C=C(Br)CN(C#N)CC(=C)Br
inactive: [1] -24.4% | [2] -18.1% | [3] 13.8% | [4] -4.25% | [5] -10.5% | [6] -56.9%

O=C(Nc1ccc(S(=O)(=O)NC2CCCCC2)cc1)Oc1ccccc1C(=O)O
inactive: [1] 49% | [2] -1.65% | [3] 39.9% | [4] 26.1% | [5] 16.1% | [6] 32.1%

O=C(C1=CCCCC1)c1ccc(-c2ccccc2)cc1
inactive: [1] -4.25% | [2] 11.2% | [3] 2.25% | [4] -14.6% | [5] -6.15% | [6] 4.65%

COc1ccc(CCC(=O)c2ccc(N)cc2)cc1
inactive: [1] -22.1% | [2] -16.4% | [3] -0.65% | [4] -11.5% | [5] -3.75% | [6] -22.3%

CSC(=NC(=O)c1ccccc1)SCCSC(=NC(=O)c1ccccc1)SC
inactive: [1] 6.45% | [2] -7.35% | [3] 2.8% | [4] 33.6% | [5] -3.65% | [6] 6.35%

Cc1cc2nc3c(=O)[nH]c(=O)nc-3n(C/C=N/NC(N)=S)c2cc1C
inactive: [1] 5.75% | [2] -7.65% | [3] -5.05% | [4] -45.1% | [5] -12.8% | [6] -2.7%

N#Cc1c(-c2ccccc2)c(-c2ccccc2)nn(CCO)c1=O
inactive: [1] 7.35% | [2] 10.8% | [3] 20.9% | [4] -21.8% | [5] 6.4% | [6] 46%

Cc1ccc(/C=N/NC(N)=S)nn1
inactive: [1] 3.45% | [2] 2.25% | [3] -8.15% | [4] -67.4% | [5] 2.45% | [6] 5.4%

Cc1ccnc(NC(=O)CCc2ccccc2)c1
inactive: [1] -11.8% | [2] -16.8% | [3] -10.3% | [4] -31.7% | [5] -13.2% | [6] -5.85%

COc1ccc(/C=N/NC(=S)NN)cc1
inactive: [1] -6.6% | [2] 9.1% | [3] 13% | [4] -18.9% | [5] 33.6% | [6] 13.2%

CCOC(=O)CCC(NC(=O)C(Cc1ccccc1)NC(=O)OCc1ccccc1)C(=O)OCC (stereo not drawn) (Cbz-Phe-Glu(OEt)-OEt; configuration not given here)
inactive: [1] 3.9% | [2] -2.9% | [3] -0.2% | [4] -6.25% | [5] -7.85% | [6] -59.4%

Cc1ccc(S(=O)(=O)n2cc(C#N)c(C#N)c2)cc1
inactive: [1] -10.8% | [2] 2.25% | [3] 10.8% | [4] -28.6% | [5] 16.3% | [6] 7.15%

O.O.O=S(=O)(O)C(F)(F)F.[NH2-].[NH2-].[NH2-].[NH2-].[Ru+3]
inactive: [1] -17.8% | [2] 1.8% | [3] -27% | [4] -16.9% | [5] -27.4% | [6] -11.6%

CC(CCC#CC(=O)O)OC1CCCCO1 (stereo not given)
inactive: [1] -14.9% | [2] -33% | [3] -2.05% | [4] 2.95% | [5] -15.1% | [6] -14.2%

Nc1nc2c(ncn2-c2ccc(Br)cc2)c(=O)[nH]1
inactive: [1] 15.2% | [2] -1.6% | [3] 20.9% | [4] 32.1% | [5] -4.8% | [6] 59.8%
